The whole screen tested about 290,000 compounds, of which about 3,000 (1%) were called active. Shown is part of a subset that was picked to be rich in actives. A number with no mark means an inactive call. Cut-off read from the data, not from the text of the source: active = inhibition mostly above about 36% (no sharp cut-off); inactive = mostly below about 34%.
experiment: NOD1 signaling inhibitors, primary screen, cell-based, luminescence, uHTS (AID 1578); conditions: NOD1-driven NF-kB luciferase reporter cells, at 4 µM, active compounds read high;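 note: HEK-293T reporter cells stimulated with the NOD1 agonist gamma-tri-DAP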

Row | SMILES | inhibition
1 | O=C(CSc1ncccn1)Nc1ncc(C(F)(F)F)cc1Cl | -20.5%
2 | Oc1ccccc1/C=N/NC(=S)NC1CC2C=CC1C2 (centres undefined) | -1.4%
3 | O=C(CSc1nc2ccccc2s1)NC1CCCC1 | 9.6%
4 | N#C/C(=C\c1ccc(Sc2nc3ccccc3[nH]2)o1)c1ccccc1 | 65.2%
5 | CCc1ccc(N2CC(C(=O)Nc3nc4ccc(S(C)(=O)=O)cc4s3)CC2=O)cc1 (centres undefined) | 0.5%
6 | Cc1nn(C)c(C(=O)Nc2ccc(Br)cc2F)c1Br | 46%
7 | COc1ccccc1CNC(=O)COC(=O)CNS(=O)(=O)c1ccc(C)cc1 | -3%
8 | COc1cccc(NC(=S)N2c3ccccc3CC2C)c1 (centres undefined) | -26.6%
9 | Cc1ccc(C(=O)NC(=S)NNS(=O)(=O)c2ccc(C)cc2)cc1 | -34.4%
10 | CCOC(=O)N1CCN(C(=O)c2ccc(CNS(=O)(=O)c3ccc(C)cc3)cc2)CC1 | -13.1%
11 | O=C(NCC(=O)N1CC(O)CC1C(=O)N1CC(O)CC1C(=O)OCc1ccccc1)OCc1ccccc1 (centres undefined) | -13.7%
12 | CCOc1ccc(/C=C/C(O)=C2/C(=O)NC3(C)CC2c2ccccc2O3)cc1OC (centres undefined) | 46.7%
13 | CC(C)[C@H](NC(=O)[C@@H]1Cc2ccccc2CN1)C(=O)NC1CCCCC1 | -12.1%
14 | COc1ccc(-c2[nH]ncc2CN2CCCC2c2nonc2C)c(F)c1 (centres undefined) | -55.4%
15 | CCOC(=O)CCCCCN1C(=O)c2cccc3cccc(c23)C1=O | -23.8%
16 | COCC(C)N1CCC(n2nccc2NC(=O)CCCc2ccccc2)CC1 (centres undefined) | -1.8%
17 | NC(=O)C1CCN(C(=O)c2ccc3nc(N4CCCCC4)sc3c2)CC1 | -2.5%
18 | Cc1cc(C)nc(NS(=O)(=O)c2ccc(NC(=O)c3ccccc3[N+](=O)[O-])cc2)n1 | -22.1%
19 | COc1ccc(NC(=O)c2cc(-c3cc(Cl)ccc3O)n[nH]2)c(OC)c1 | -3.3%
20 | Cc1ccc(OCC(=O)Nc2cccc(S(=O)(=O)NC3=NCCCCC3)c2)cc1C | -93%

Row | SMILES | inhibition
21 | COc1cc(-c2c(-c3cccc(C)c3)oc3ccccc23)cc(OC)c1OC | 4.2%
22 | COC(=O)c1cn(NC(=O)c2ccccc2[N+](=O)[O-])c(=O)c2ccccc12 | -27.3%
23 | Cc1cccc(N2C(=O)C3C4C=CC(CC4)C3C2=O)c1 (centres undefined) | -21.6%
24 | Cc1ccnc(N2CCN(C(=O)CSc3nc4ccccc4nc3N3CCC(C)CC3)CC2)c1 | 3.8%
25 | CN(C)C=NC(=O)c1cc(C(=O)c2ccccc2Cl)c[nH]1 | -1.9%
26 | COc1ccc(/C=N/Nc2nc(-c3cccc(S(=O)(=O)N4CCCC4)c3)cs2)cc1OC | 52.7%
27 | COc1ccc(Oc2c(C(F)(F)F)oc3cc(OCC(=O)O)ccc3c2=O)cc1 | 4.6%
28 | CN(Cc1ccccc1)c1ncnc2ccc(Br)cc12 | 10.2%
29 | CN(CCO)S(=O)(=O)c1ccc2c(c1)C(=NO)c1cc(S(=O)(=O)N(C)CCO)ccc1-2 | -16%
30 | Cc1ccccc1NC(=O)C(=Cc1ccc(C(=O)O)cc1)C(=O)Nc1ccccc1C | 39.4% (active)
31 | Nc1ccc(NC2C[C@@H](C(=O)O)NC2=O)cc1 (some centres undefined) | -25.3%
32 | N#C/C(=C(/O)CN1CCOCC1)c1nc(-c2ccccc2)cs1 | -15.4%
33 | Cc1ccc(NC(=S)N=Nc2c(O)[nH]c3ccccc23)cc1 | 50.7% (active)
34 | COc1ccc(CN(C)S(=O)(=O)c2nnc(NC(=O)c3cccc(F)c3)s2)cc1OC | 4.4%
35 | CCC(=O)N1CCN(c2nc(C)nc3sc(C)c(C)c23)CC1 | 9.5%
36 | Cc1c(C(=O)Nc2ccc3c(c2)OCCO3)sc2nc(-c3ccccc3)cn12 | 79.1% (active)
37 | CCOC(=O)COc1ccc2c(C)cc(=O)oc2c1C(=O)c1ccccc1 | 5.9%
38 | O=C(NNC(=O)c1ccccc1C(F)(F)F)c1csc(N2CCOCC2)n1 | -87.8%
39 | Cc1cc(/C=N/Nc2nc(N)ncc2[N+](=O)[O-])c(C)n1-c1cccc(C(F)(F)F)c1 | -14.7%
40 | Cc1nc2sc(C(=O)c3ccccc3)c(N)c2c(C)c1C | 27.9%

Row | SMILES | inhibition
41 | Fc1ccc(-c2cnn3c(-c4ccncc4)ccnc23)cc1 | -51.9%
42 | CC1(C)Cc2c(sc3[nH]c(=S)n(Cc4ccccc4)c(=O)c23)CO1 | -3.1%
43 | O=C(C1COc2ccccc2O1)N1CCCC1 (centres undefined) | 9.4%
44 | O=C(c1cccc2c1-c1ccccc1/C2=N/O)N1CCCCC1 | 66.9% (active)
45 | Fc1ccccc1COc1ccc(Br)cc1CNCc1ccncc1 | 72.9% (active)
46 | CSc1ccc(NC(=O)Nc2cccn(Cc3ccccc3)c2=O)cc1 | 46.6%
47 | Oc1ccc(N=Nc2ccc3c(c2)OCCO3)c2ncccc12 | 106% (active)
48 | COc1ccc(CN2CCN(C(=O)CCC(=O)Nc3nnc(C4CCCCC4)s3)CC2)cc1F | 26.9%
49 | COc1cc(OC)cc(C(=O)OCCCOC(=O)c2cc(OC)cc(OC)c2)c1 | -7.2%
50 | Cc1cc(Cl)cc(Cl)c1OCC(=O)NCc1ccco1 | 20.4%
51 | Cc1c(C)c2ccc(OCC(=O)Nc3cccnc3)cc2oc1=O | -45.6%
52 | Fc1ccc(Sc2ccccc2CNC2=NCCN2)cc1 | -4.9%
53 | CC1(C)CC(=O)c2sc(NC(=O)CCS(=O)(=O)c3ccccc3)nc2C1 | 71% (active)
54 | COc1ccc(C(=O)/C=C/c2ccc(OCc3ccccc3)cc2)cc1CSCC(=O)O | 0.4%
55 | CC(=O)N(C(C)=O)c1ncnc2c1c(-c1ccc(Cl)cc1)nn2C(C)(C)C | 71.2% (active)
56 | Cc1cccc(-n2cc(-c3ccccc3)c3c(NN4CCOCC4)ncnc32)c1 | -8.1%
57 | O=C(NCCCN1CCCC1=O)[C@H](CSCc1ccccc1)N1Cc2ccccc2C1=O | 1.9%
58 | CCn1c(=O)c(C(=O)CC#N)c(N)n(Cc2ccccc2)c1=O | -11.1%
59 | c1ccc(-c2nnnc3ccccc23)cc1 | -26.7%

Reference: PubChem BioAssay AID1578 (Sanford-Burnham Center for Chemical Genomics, 2009)
